± gives the standard deviation of the averaged measurements.
Key:
MDA-MB-231 [1] = assay: cell viability relative to vehicle unstimulated control (fraction); higher = more viable cells; conditions: pre-treatment time: 18 h then 24 h IFNg/TNF
MDA-MB-231 [2] = assay: kynurenine production, fold change vs DMSO IFNg/TNF control; higher = more kynurenine produced (less inhibition); conditions: pre-treatment time: 18 h then 24 h IFNg/TNF
In short: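 MDA-MB-231 cells (7 × 10^4/well, 96-well plates, seeded 24 h earlier) were pre-treated 18 h with each natural product in 0.1% DMSO, then stimulated 24 h with IFNγ (1 U/ml) and TNF (6.25 ng/ml) at 37°C. Supernatant kynurenine was read at 492 nm after trichloroacetic acid and p-dimethylaminobenzaldehyde treatment, against 0–100 μM standards. Kynurenine production is the fold change over cytokine-stimulated vehicle wells on the same plate, averaged over duplicate plates in the first screening round.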
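Wherever cell viability relative to vehicle unstimulated control is given: viability of the cells left after supernatant collection, read with Deep Blue dye added for 4 h, as absorbance at 570 nm minus 600 nm.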

C/C1=C\C(=O)c2c(C)coc2C/C(C)=C/CC1 [Furanodienone] (compound dose: 10 uM)
cell viability (MDA-MB-231 [1]): 0.949 ± 0.065
kynurenine production (MDA-MB-231 [2]): 0.759 ± 0.13

C[C@H]1[C@H](C)CC[C@]2(C(=O)O)CC[C@]3(C)C(=CC[C@@H]4[C@@]5(C)C[C@@H](O)[C@H](O)[C@@](C)(CO)[C@@H]5CC[C@]43C)[C@H]12 [Asiatic acid] (compound dose: 10 uM)
cell viability (MDA-MB-231 [1]): 1.01 ± 0.018
kynurenine production (MDA-MB-231 [2]): 0.85 ± 0.16

C=C(C)[C@@H]1CC=C(C)CC1 [(-)-Limonene] (compound dose: 10 uM)
cell viability (MDA-MB-231 [1]): 1.1 ± 0.035
kynurenine production (MDA-MB-231 [2]): 0.935 ± 0.21

CC(C)=CCC[C@](C)(O[C@@H]1O[C@H](CO)[C@@H](O)[C@H](O)[C@H]1O)[C@H]1CC[C@]2(C)[C@@H]1[C@H](O)C[C@@H]1[C@@]3(C)CC[C@H](O[C@@H]4O[C@H](CO)[C@@H](O)[C@H](O)[C@H]4O)C(C)(C)[C@@H]3CC[C@]12C [Ginsenoside F2] (compound dose: 10 uM)
cell viability (MDA-MB-231 [1]): 0.992 ± 0.033
kynurenine production (MDA-MB-231 [2]): 0.818 ± 0.12

C[C@@H]1C(=O)O[C@H]2C[C@@]34O[C@@H]5OC(=O)[C@H](O)[C@@]56[C@H](C(C)(C)C)[C@H](O)C(OC3=O)[C@]64[C@]21O (stereo partly specified) [Ginkgolide J] (compound dose: 10 uM)
cell viability (MDA-MB-231 [1]): 0.962 ± 0.014
kynurenine production (MDA-MB-231 [2]): 0.875 ± 0.023

C=C[C@@](C)(/C=C/c1ccc(O)cc1)CCC=C(C)C [Bakuchiol] (compound dose: 10 uM)
cell viability (MDA-MB-231 [1]): 0.95 ± 0.037
kynurenine production (MDA-MB-231 [2]): 0.736 ± 0.018

CC(=O)OC1CCC2(C)C(CCC3(C)C2CC=C2C4C(C)C(C)CCC4(C(=O)O)CCC23C)C1(C)C (stereo unspecified) [Ursolic acid acetate] (compound dose: 10 uM)
cell viability (MDA-MB-231 [1]): 1.11 ± 0.14
kynurenine production (MDA-MB-231 [2]): 0.771 ± 0.053

CC1(C)CC[C@]2(C(=O)O[C@@H]3O[C@H](CO)[C@@H](O)[C@H](O)[C@H]3O)CC[C@]3(C)C(=CC[C@@H]4[C@@]5(C)CC[C@H](O[C@@H]6O[C@H](C(=O)O)[C@@H](O)[C@H](O)[C@H]6O)C(C)(C)[C@@H]5CC[C@]43C)[C@@H]2C1 [Chikusetsusaponin Iva] (compound dose: 10 uM)
cell viability (MDA-MB-231 [1]): 0.986 ± 0.01
kynurenine production (MDA-MB-231 [2]): 0.788 ± 0.14

CCCCCC(=O)O[C@@H]1[C@@H](C)[C@@]2(O)[C@@H](C=C(CO)C[C@]3(O)C(=O)C(C)=C[C@@H]23)[C@@H]2C(C)(C)[C@]12OC(=O)CCCCC [Phorbol 12, 13-Dihexanoate] (compound dose: 10 uM)
cell viability (MDA-MB-231 [1]): 1.05 ± 0.076
kynurenine production (MDA-MB-231 [2]): 0.896 ± 0.056

CC1(C)CC[C@]2(C(=O)O)CC[C@]3(C)C(=CC[C@@H]4[C@@]5(C)CC[C@H](O)C(C)(C)[C@@H]5CC[C@]43C)[C@@H]2C1 [Oleanolic Acid] (compound dose: 10 uM)
cell viability (MDA-MB-231 [1]): 0.984 ± 0.035
kynurenine production (MDA-MB-231 [2]): 0.778 ± 0.07

C[C@H]1[C@H](OC(=O)CCC(=O)O)O[C@@H]2O[C@@]3(C)CC[C@H]4[C@H](C)CC[C@@H]1[C@@]24OO3 [Artesunate] (compound dose: 10 uM)
cell viability (MDA-MB-231 [1]): 0.909 ± 0.13
kynurenine production (MDA-MB-231 [2]): 0.421 ± 0.04

C[C@H]1O[C@@H](O[C@H]2CC[C@@]3(C)[C@@H](CC[C@]4(C)[C@@H]3C=C[C@]35OC[C@@]6(CCC(C)(C)C[C@H]63)[C@H](O)C[C@]54C)[C@]2(C)CO)[C@H](O)[C@@H](O[C@@H]2O[C@H](CO)[C@@H](O)[C@H](O)[C@H]2O)[C@H]1O [Saikosaponin D] (compound dose: 10 uM)
cell viability (MDA-MB-231 [1]): 0.922 ± 0.044
kynurenine production (MDA-MB-231 [2]): 0.603 ± 0.2

COC(=O)[C@]1(C)CC[C@]2(C(=O)O[C@@H]3O[C@H](CO)[C@@H](O)[C@H](O)[C@H]3O)CC[C@]3(C)C(=CC[C@@H]4[C@@]5(C)C[C@H](O)[C@H](O[C@@H]6OC[C@@H](O[C@@H]7O[C@H](CO)[C@@H](O)[C@H](O)[C@H]7O)[C@H](O)[C@H]6O)[C@@](C)(CO)C5CC[C@]43C)[C@H]2C1 (stereo partly specified) [Esculentoside H] (compound dose: 10 uM)
cell viability (MDA-MB-231 [1]): 0.984 ± 0.043
kynurenine production (MDA-MB-231 [2]): 0.825 ± 0.099

CC1=CCC(O)(C(C)C)CC1 (stereo unspecified) [Terpineol] (compound dose: 10 uM)
cell viability (MDA-MB-231 [1]): 0.969 ± 0.087
kynurenine production (MDA-MB-231 [2]): 0.885 ± 0.087

C[C@@H]1CC[C@]2(C(=O)O[C@@H]3O[C@H](CO)[C@@H](O)[C@H](O)[C@H]3O)CC[C@]3(C)C(=CC[C@@H]4[C@@]5(C)CC[C@H](O)[C@@](C)(CO)[C@@H]5CC[C@]43C)[C@@H]2[C@]1(C)O [Pedunculoside] (compound dose: 10 uM)
cell viability (MDA-MB-231 [1]): 0.967 ± 0.074
kynurenine production (MDA-MB-231 [2]): 1 ± 0.29

CC(C)=CCC[C@](C)(O)[C@H]1CC[C@]2(C)[C@@H]1[C@H](O)C[C@@H]1[C@@]3(C)CC[C@H](O)C(C)(C)[C@@H]3[C@@H](O[C@@H]3O[C@H](CO)[C@@H](O)[C@H](O)[C@H]3O[C@@H]3O[C@H](CO)[C@@H](O)[C@H](O)[C@H]3O)C[C@]12C [Ginsenoside Rf] (compound dose: 10 uM)
cell viability (MDA-MB-231 [1]): 0.9642 ± 0.0068
kynurenine production (MDA-MB-231 [2]): 0.749 ± 0.17

C[C@@H]1O[C@@H](O[C@H]2[C@H](O)[C@@H](O)[C@H](OC[C@H]3O[C@@H](OC(=O)[C@]45CCC(C)(C)C[C@H]4C4=CC[C@@H]6[C@@]7(C)CC[C@H](O[C@@H]8OC[C@H](O)[C@H](O)[C@H]8O)[C@@](C)(CO)[C@@H]7CC[C@@]6(C)[C@]4(C)CC5)[C@H](O)[C@@H](O)[C@@H]3O)O[C@@H]2CO)[C@H](O)[C@H](O)[C@H]1O [Cauloside D] (compound dose: 10 uM)
cell viability (MDA-MB-231 [1]): 0.997 ± 0.083
kynurenine production (MDA-MB-231 [2]): 1.23 ± 0.19

C=C1CC[C@H]2[C@@H](/C=C(\C)C(=O)[C@@]3(OC(C)=O)C[C@H](C)[C@H](OC(=O)c4cccnc4)[C@@H]3[C@H]1OC(C)=O)C2(C)C [Euphorbia factor L8] (compound dose: 10 uM)
cell viability (MDA-MB-231 [1]): 1.1 ± 0.075
kynurenine production (MDA-MB-231 [2]): 0.89 ± 0.083

CC1OC(OC2C(OC3CCC4(C)C(CCC5(C)C4CC=C4C6CC(C)(C)CCC6(C(=O)OC6OC(COC7OC(CO)C(O)C(O)C7O)C(O)C(O)C6O)CCC45C)C3(C)CO)OCC(O)C2O)C(O)C(O)C1O (stereo unspecified) [Dipsacoside B] (compound dose: 10 uM)
cell viability (MDA-MB-231 [1]): 0.976 ± 0.042
kynurenine production (MDA-MB-231 [2]): 0.861 ± 0.32

O=c1c(O)c(-c2ccc(O)c(O)c2)oc2cc(O)cc(O)c12 [Quercetin] (compound dose: 10 uM)
cell viability (MDA-MB-231 [1]): 0.974 ± 0.095
kynurenine production (MDA-MB-231 [2]): 0.738 ± 0.2

CC12CCC(C1)C(C)(C)C2O (stereo unspecified) [Fenchyl alcohol] (compound dose: 10 uM)
cell viability (MDA-MB-231 [1]): 1.03 ± 0.041
kynurenine production (MDA-MB-231 [2]): 0.817 ± 0.31

C[C@H]1[C@H](C)CC[C@]2(C(=O)O)CC[C@]3(C)C(=CC[C@@H]4[C@@]5(C)C[C@@H](O)[C@H](O)[C@@](C)(CO)[C@@H]5[C@H](O)C[C@]43C)[C@H]12 [Madecassic acid] (compound dose: 10 uM)
cell viability (MDA-MB-231 [1]): 0.899 ± 0.14
kynurenine production (MDA-MB-231 [2]): 0.839 ± 0.093

C[C@@H]1CC[C@]2(C(=O)O[C@@H]3O[C@H](CO)[C@@H](O)[C@H](O)[C@H]3O)CC[C@]3(C)C(=CC[C@@H]4[C@@]5(C)CC[C@H](O[C@@H]6OC[C@H](O)[C@H](O)[C@H]6O)C(C)(C)[C@@H]5CC[C@]43C)[C@@H]2[C@]1(C)O [Ziyuglycoside I] (compound dose: 10 uM)
cell viability (MDA-MB-231 [1]): 0.947 ± 0.068
kynurenine production (MDA-MB-231 [2]): 0.804 ± 0.19

CCCCC/C=C/C=C/C(=O)O[C@H]1C(C)=C[C@]23C(=O)[C@@H](C=C(CO)[C@@H](O)[C@]12O)[C@H]1[C@@H](C[C@H]3C)C1(C)C [3-O-(2'E,4'EDecadienoyl)ingenol] (compound dose: 10 uM)
cell viability (MDA-MB-231 [1]): 0.9682 ± 0.0024
kynurenine production (MDA-MB-231 [2]): 0.812 ± 0.086

CC(C)=CCC[C@](C)(O)[C@@H]1CC=C(C)CC1 [alpha-Bisabolol] (compound dose: 10 uM)
cell viability (MDA-MB-231 [1]): 0.9925 ± 0.0046
kynurenine production (MDA-MB-231 [2]): 0.79 ± 0.15

CSC(=O)OCC1=C[C@H](O)[C@H]2C(C(=O)O)=CO[C@@H](O[C@@H]3O[C@@H](CO)[C@@H](O)[C@@H](O)[C@H]3O)[C@H]12 [Paederosidic acid] (compound dose: 10 uM)
cell viability (MDA-MB-231 [1]): 1.14 ± 0.012
kynurenine production (MDA-MB-231 [2]): 1.07 ± 0.07

CC1=CC23C(=O)C(C=C4COC(C)(C)OC4C24OC(C)(C)OC14)C1C(CC3C)C1(C)C (stereo unspecified) [Ingenol-3,4:5,20-diacetonide] (compound dose: 10 uM)
cell viability (MDA-MB-231 [1]): 1.04 ± 0.022
kynurenine production (MDA-MB-231 [2]): 1.11 ± 0.045

COC(=O)[C@@]1(C)CC[C@]2(C(=O)O)CC[C@]3(C)C(=CC[C@@H]4[C@@]5(C)C[C@H](O)[C@H](O)[C@@](C)(CO)[C@@H]5CC[C@]43C)[C@@H]2C1 [Phytolaccagenin] (compound dose: 10 uM)
cell viability (MDA-MB-231 [1]): 0.924 ± 0.049
kynurenine production (MDA-MB-231 [2]): 0.875 ± 0.095

C=C(C)C1CC=C(C)[C@@H](O)C1 (single isomer, unassigned; (-)) [(-)-carveol (mixed)] (compound dose: 10 uM)
cell viability (MDA-MB-231 [1]): 0.985 ± 0.086
kynurenine production (MDA-MB-231 [2]): 1.02 ± 0.019

CC1(C)CC[C@]2(C(=O)O)[C@H](O)C[C@]3(C)C(=CC[C@@H]4[C@@]5(C)CC[C@H](O)C(C)(C)[C@@H]5CC[C@]43C)[C@H]2C1 [Echinocystic acid] (compound dose: 10 uM)
cell viability (MDA-MB-231 [1]): 1.03 ± 0.014
kynurenine production (MDA-MB-231 [2]): 0.787 ± 0.065

C[C@H]1[C@H](C)CC[C@]2(C(=O)O)CC[C@]3(C)C(=CC[C@@H]4[C@@]5(C)CCC(=O)C(C)(C)[C@@H]5CC[C@]43C)[C@H]12 [Ursonic acid] (compound dose: 10 uM)
cell viability (MDA-MB-231 [1]): 0.9233 ± 0.0046
kynurenine production (MDA-MB-231 [2]): 0.733 ± 0.12

C[C@@H]1C(=O)O[C@H]2C[C@@]34[C@H]5C[C@@H](C(C)(C)C)[C@]36[C@@H](OC(=O)[C@@H]6O)O[C@@]4(C(=O)O5)[C@]21O [Ginkgolide A] (compound dose: 10 uM)
cell viability (MDA-MB-231 [1]): 1.03 ± 0.13
kynurenine production (MDA-MB-231 [2]): 1.2 ± 0.084

C=C(C)[C@@H]1CC[C@]2(C(=O)O)CC[C@]3(C)[C@H](CC[C@@H]4[C@@]5(C)CC[C@H](O[C@@H]6OC[C@H](O)[C@H](O)[C@H]6O[C@@H]6O[C@@H](C)[C@H](O)[C@@H](O)[C@H]6O)[C@@](C)(CO)[C@@H]5CC[C@]43C)[C@@H]12 [Pulchinenoside A] (compound dose: 10 uM)
cell viability (MDA-MB-231 [1]): 1.04 ± 0.051
kynurenine production (MDA-MB-231 [2]): 0.878 ± 0.057
